According to PubChem BioAssay:
Values joined by “and” are separate entries in the source; they are usually repeats but may differ in a detail not shown here. Equal entries are not always repeated. Records with an inconclusive call do not appear. Active and inactive are the calls of the source.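 How the source made its calls, unless noted: active means normalized viability below 100% at a tested concentration; inactive means the rest.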

Legend:
[1] = altered dexamethasone sensitivity, NF-kB reporter, cell-based, luciferase, IL-1B stimulus (AID 624486; call rule not given here;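 on percent of negative control (+Dex): 100% = mean signal of vehicle control wells on the plate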); settings: IL-1B + dexamethasone, luminescence; percent of negative control (+Dex): actives lie on both sides, concentration not given here; z-score: measured here: IL-1B alone, no Dex
[2] = target: Cellular tumor antigen p53 (Homo sapiens) (UniProt P04637); experiment: GFP-p53 level modulators in HPV16+ cells – imaging, known kinase inhibitor set, EGFP/DsRed ratio (AID 1053116; call rule not given here;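 further: cells exposed to compounds for 24 h at 37 °C before reading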); settings: GFP-p53 stability, stronger effect = higher value; EGFP object count: measured here: GFP-p53 positive objects count
[3] = inducers of IRF3 signaling, differentiated THP-1 – cell-based, PMA-stimulated THP-1, luminescence (AID 1053176; call rule not given here); settings: PMA-differentiated THP-1, IRF3 reporter luminescence; stronger effect = higher value
[4] = viability loss in pontine glioma line – cell-based, SU-DIPG-XIII, MIPE4.0, CellTiter-Glo, qHTS, dose response (AID 1347061; cut-off not given, nearly all actives have AC50 up to about 37 µM;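 further: cells exposed to compound for 48 hours before readout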); settings: CellTiter-Glo ATP luminescence
[5] = viability loss in pontine glioma line – cell-based, JHH-DIPG-1, MIPE4.0, CellTiter-Glo, qHTS, dose response (AID 1347062; cut-off not given, nearly all actives have AC50 up to about 27 µM;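 on AC50: cells exposed to compound for two days before readout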); settings: JHH-DIPG-1 viability, CellTiter-Glo ATP luminescence
[6] = viability loss in pontine glioma line – cell-based, SU-DIPG-XXV, MIPE5.0, CellTiter-Glo, qHTS, dose response (AID 1347065; cut-off not given, nearly all actives have AC50 up to about 26 µM;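 further: cells exposed to compound for 48 hours before ATP readout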); settings: CellTiter-Glo ATP luminescence
[7] = growth inhibition of DIPG cells – cell-based, MIPE4.0 library, CellTiter-Glo luminescence, qHTS (AID 1347066; cut-off not given, nearly all actives have AC50 up to about 30 µM;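 further: cells exposed to compound for 48 hours before readout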); settings: SU-DIPG-VI viability, CellTiter-Glo ATP luminescence
[8] = JHH-DIPG-1 glioma cell viability, MIPE5.0 library, CellTiter-Glo luminescence, qHTS (AID 1347067; cut-off not given, nearly all actives have AC50 up to about 26 µM;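 further: cells exposed to compound for 48 hours before readout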); settings: JHH-DIPG-1 glioma viability, CellTiter-Glo ATP luminescence
[9] = growth inhibition of DIPG cells – cell-based, MIPE5.0 library, qHTS (AID 1347068; cut-off not given, nearly all actives have IC50 up to about 30 µM); settings: SU-DIPG-XXV viability
[10] = liver-stage malaria parasite load reduction – cell-based, known kinase inhibitor set, luminescence, hepatoma host viability (AID 624392; call rule not given here;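 further: infected cells incubated roughly two days before readout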); settings: Plasmodium liver stage in hepatoma cells, luciferase luminescence, concentration not given here; liver cell % of control: measured here: host liver cell viability; parasite % of control: stronger effect = lower value
[11] = C. elegans survival during P. aeruginosa infection – whole organism (AID 651566; call rule not given here;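 further: tested at 14 µM; sign flipped so higher z means a lower ratio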); settings: C. elegans killed by P. aeruginosa, survival ratio
[12] = pro-inflammatory signaling induction in mouse macrophages – cell-based, murine, luminescence (AID 652131; call rule not given here); settings: murine macrophage pro-inflammatory reporter, stronger effect = higher value
[13] = viability loss in pontine glioma line – cell-based, SU-DIPG-IV, MIPE4.0, CellTiter-Glo, qHTS, dose response (AID 1347063; cut-off not given, nearly all actives have AC50 up to about 30 µM;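 further: compound exposure lasted 48 hours before the viability readout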); settings: CellTiter-Glo ATP luminescence
[14] = compounds altering HSF1 focus formation in cells – imaging, Selleck Cancer Library (AID 1347162; in the data active means plate-normalised HSF1 focus index below about 0.46); settings: human cells, HSF1 nuclear foci imaging, at 10 µM; SSMD: measured here: HSF1 foci SSMD mean; cell count: measured here: cell number; plate-normalised HSF1 focus index: stronger effect = lower value
[15] = MELAS cybrid and Rieske KO viability enhancers – cell-based, MELAS cybrids, Rieske KO mouse fibroblasts, CellTiter-Glo, primary screen (AID 1508586;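 active means mean z-score across replicates of 1.96 or higher in either the MELAS or the Rieske mutant cell line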;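 further: z relative to plate mean and SD of compound and empty wells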); settings: low glucose
[16] = viability loss in pontine glioma line – cell-based, SU-DIPG-XVII, MIPE5.0, CellTiter-Glo, qHTS, dose response (AID 1347060; cut-off not given, nearly all actives have AC50 up to about 26 µM); settings: CellTiter-Glo ATP luminescence
[17] = drug combination growth inhibition, ovarian cancer – cell-based, oncology-focused library, rucaparib conditional, profiling panel (AID 1508598); settings: patient-derived ovarian cancer cells, CellTiter-Glo viability, 144 h, stronger effect = lower value
[18] = galactose survival enhancers in mitochondrial complex I cybrids – cell-based, galactose medium, ATP luminescence, primary screen (AID 1645843;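 active means z-score of at least 1.8 in each of two replicates, scored against plate mean and spread of sample wells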;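 further: positive z means more ATP and so rescue of galactose-driven cybrid death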); settings: complex I mutant cybrid cells, 72 h, stronger effect = higher value
[19] = MELAS cybrid survival, CellTiter-Glo 48 h, stronger effect = higher value
[20] = Rieske KO mouse fibroblast survival, CellTiter-Glo 72 h

Cellular tumor antigen p53 (Homo sapiens), sequence (P04637 whole entry, looked up): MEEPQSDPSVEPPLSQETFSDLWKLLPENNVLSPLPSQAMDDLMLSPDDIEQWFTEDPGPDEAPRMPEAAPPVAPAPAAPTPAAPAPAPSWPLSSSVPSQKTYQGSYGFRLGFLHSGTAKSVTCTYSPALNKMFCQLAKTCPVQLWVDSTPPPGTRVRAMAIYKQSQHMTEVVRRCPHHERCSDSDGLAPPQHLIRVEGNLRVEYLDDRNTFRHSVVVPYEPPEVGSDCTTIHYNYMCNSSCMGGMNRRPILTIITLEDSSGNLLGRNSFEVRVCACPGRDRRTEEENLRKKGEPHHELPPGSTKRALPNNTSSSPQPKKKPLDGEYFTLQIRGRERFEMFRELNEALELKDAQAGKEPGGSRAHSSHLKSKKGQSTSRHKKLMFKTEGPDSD

Cn1c(=O)c(Oc2ccc(F)cc2F)cc2cnc(NC3CCOCC3)nc21
inactive: percent of negative control (+Dex) [1] 102% | EGFP/DsRed ratio [2] 0.0482 | fraction signal [3] -0.007 | outcome [4] | outcome [5] | outcome [6] | outcome [7] | outcome [8] | outcome [9]
-0.045: z-score [1]
4: EGFP object count [2]

CN(C)CCOc1ccc(-c2nc(-c3ccc4c(c3)CC/C4=N\O)c(-c3ccncc3)[nH]2)cc1
9: EGFP object count [2]
1.6: SSMD [14]
7550: cell count [14]
active: AC50 [5] 18.7 µM | AC50 [13] 13.2 µM | AC50 [7] 11.8 µM | AC50 [8] 16.6 µM
0.795: z-score [1]
69.4%: liver cell % of control [10]
0.717: z-score [15, 19]
inactive: parasite % of control [10] 215% | percent of negative control (+Dex) [1] 118% | z-score [11] -0.45 | z-score [12] 1.26 | EGFP/DsRed ratio [2] 0.212 | fraction signal [3] -0.008 | outcome [4] | plate-normalised HSF1 focus index [14] 1.1
2.06: z-score [15, 20]

CN(C)CCNC(=O)Nc1ccc(N(C)c2ccnc(Nc3ccc(CS(C)(=O)=O)cc3)n2)cc1
1: EGFP object count [2]
inactive: parasite % of control [10] 94.7% | percent of negative control (+Dex) [1] 101% | z-score [11] -0.12 | z-score [12] 3.19 | EGFP/DsRed ratio [2] 0.0718 | fraction signal [3] 0.0045 | z-score [15, 19] -0.741
111%: liver cell % of control [10]
-0.235: z-score [1]
-0.109: z-score [15, 20]

NC(=O)c1ccc(-c2nc(-c3ccc4c(c3)OCO4)c(-c3ccccn3)[nH]2)cc1
-0.512 and 0.389: z-score [15, 20]
0.215: z-score [1]
5.5: EGFP object count [2]
inactive: parasite % of control [10] 99.9% | percent of negative control (+Dex) [1] 92% | z-score [11] -0.47 | z-score [12] 5.36 | EGFP/DsRed ratio [2] 0.161 | fraction signal [3] -0.007 | outcome [16] | outcome [4] | outcome [5] | outcome [13] | outcome [6] | outcome [7] | outcome [9] | plate-normalised HSF1 focus index [14] 1.06 | z-score [15, 19] -0.87 and -0.497 | viability ([17]; at 0.000305 µM, OCI-C5x cells, with rucaparib 10 µM, 100% = cells with rucaparib alone) 134% | viability ([17]; at 0.000305 µM, OCI-C5x cells, without rucaparib) 138% | viability ([17]; at 0.000305 µM, OCI-P5x cells, with rucaparib 20 µM, 100% = cells with rucaparib alone) 116% | viability ([17]; at 0.000305 µM, OCI-P5x cells, without rucaparib) 105% | viability ([17]; at 0.00122 µM, OCI-C5x cells, with rucaparib 10 µM, 100% = cells with rucaparib alone) 135% | viability ([17]; at 0.00122 µM, OCI-C5x cells, without rucaparib) 143% | viability ([17]; at 0.00122 µM, OCI-P5x cells, with rucaparib 20 µM, 100% = cells with rucaparib alone) 110% | viability ([17]; at 0.00122 µM, OCI-P5x cells, without rucaparib) 103% | viability ([17]; at 0.00488 µM, OCI-C5x cells, with rucaparib 10 µM, 100% = cells with rucaparib alone) 139% | viability ([17]; at 0.00488 µM, OCI-C5x cells, without rucaparib) 135% | viability ([17]; at 0.00488 µM, OCI-P5x cells, with rucaparib 20 µM, 100% = cells with rucaparib alone) 108% | viability ([17]; at 0.0195 µM, OCI-C5x cells, with rucaparib 10 µM, 100% = cells with rucaparib alone) 136% | viability ([17]; at 0.0195 µM, OCI-C5x cells, without rucaparib) 143% | viability ([17]; at 0.0195 µM, OCI-P5x cells, with rucaparib 20 µM, 100% = cells with rucaparib alone) 112% | viability ([17]; at 0.0195 µM, OCI-P5x cells, without rucaparib) 101% | viability ([17]; at 0.0781 µM, OCI-C5x cells, with rucaparib 10 µM, 100% = cells with rucaparib alone) 130% | viability ([17]; at 0.0781 µM, OCI-C5x cells, without rucaparib) 147% | viability ([17]; at 0.0781 µM, OCI-P5x cells, with rucaparib 20 µM, 100% = cells with rucaparib alone) 106% | viability ([17]; at 0.313 µM, OCI-C5x cells, with rucaparib 10 µM, 100% = cells with rucaparib alone) 130% | viability ([17]; at 0.313 µM, OCI-C5x cells, without rucaparib) 146% | viability ([17]; at 0.313 µM, OCI-P5x cells, with rucaparib 20 µM, 100% = cells with rucaparib alone) 105% | viability ([17]; at 0.313 µM, OCI-P5x cells, without rucaparib) 102% | viability ([17]; at 1.25 µM, OCI-C5x cells, with rucaparib 10 µM, 100% = cells with rucaparib alone) 146% | viability ([17]; at 1.25 µM, OCI-C5x cells, without rucaparib) 153% | viability ([17]; at 1.25 µM, OCI-P5x cells, with rucaparib 20 µM, 100% = cells with rucaparib alone) 114% | viability ([17]; at 5 µM, OCI-C5x cells, with rucaparib 10 µM, 100% = cells with rucaparib alone) 198% | viability ([17]; at 5 µM, OCI-C5x cells, without rucaparib) 187% | viability ([17]; at 5 µM, OCI-P5x cells, with rucaparib 20 µM, 100% = cells with rucaparib alone) 102% | z-score [18] -0.03
7590: cell count [14]
active: viability ([17]; at 0.00488 µM, OCI-P5x cells, without rucaparib) 99.5% | viability ([17]; at 0.0781 µM, OCI-P5x cells, without rucaparib) 94.4% | viability ([17]; at 1.25 µM, OCI-P5x cells, without rucaparib) 92.1% | viability ([17]; at 5 µM, OCI-P5x cells, without rucaparib) 93.9%
0.986: SSMD [14]
92.1%: liver cell % of control [10]
